The structures appear in SMILES notation. Screen size: about 310,000 compounds; about 3,400 (1.1%) were called active.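 Rule for the calls: active = fluorescence ratio B-score at most minus 3 library SDs, with starting brightness B-score within 2 library SDs (cut at about -5.5 in these data); inactive = the rest, inconclusive results apart.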 This excerpt belongs to a sample that is enriched for actives.

Chain of Potassium voltage-gated channel subfamily KQT member 2 (Rattus norvegicus) (O88943 whole entry, looked up): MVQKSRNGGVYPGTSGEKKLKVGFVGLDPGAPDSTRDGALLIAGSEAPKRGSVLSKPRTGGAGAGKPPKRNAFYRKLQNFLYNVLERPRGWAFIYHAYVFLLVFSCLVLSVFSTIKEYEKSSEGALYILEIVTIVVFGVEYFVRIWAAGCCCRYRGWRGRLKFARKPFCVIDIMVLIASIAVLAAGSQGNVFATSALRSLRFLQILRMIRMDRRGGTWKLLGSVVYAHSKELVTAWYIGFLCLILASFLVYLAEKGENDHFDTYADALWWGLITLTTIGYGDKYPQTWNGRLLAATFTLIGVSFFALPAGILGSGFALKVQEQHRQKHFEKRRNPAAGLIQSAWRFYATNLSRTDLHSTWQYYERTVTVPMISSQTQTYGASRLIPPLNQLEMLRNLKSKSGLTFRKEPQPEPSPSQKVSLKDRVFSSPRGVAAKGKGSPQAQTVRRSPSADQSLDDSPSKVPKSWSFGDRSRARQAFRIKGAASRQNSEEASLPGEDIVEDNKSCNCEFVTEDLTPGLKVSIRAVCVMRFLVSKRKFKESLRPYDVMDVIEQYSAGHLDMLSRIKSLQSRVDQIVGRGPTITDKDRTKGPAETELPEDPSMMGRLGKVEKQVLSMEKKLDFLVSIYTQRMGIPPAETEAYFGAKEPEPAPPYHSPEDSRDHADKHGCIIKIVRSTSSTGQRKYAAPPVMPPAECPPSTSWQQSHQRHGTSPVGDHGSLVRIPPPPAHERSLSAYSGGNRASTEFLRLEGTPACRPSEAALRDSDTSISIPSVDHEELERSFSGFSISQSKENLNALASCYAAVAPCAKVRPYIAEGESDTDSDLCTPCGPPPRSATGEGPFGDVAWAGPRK

This assay concerns the target Potassium voltage-gated channel subfamily KQT member 2 (Rattus norvegicus) (UniProt O88943). Briefly: rat KCNQ2 potassium channel inhibitors, primary screen, cell-based, CHO-K1, FluxOR thallium flux, B-score (AID 2156). The following applies: 20 min, at 10 µM; active compounds read low.
As to `CC(c1ccccc1)(c1ccccc1)c1ccncc1`, the B-score is -6.57 (active).
As to `COc1ccc2c(c1)[C@]13CCCCC1C(C2)N(C)CC3` (stereo not given in full), the B-score entry was “inactive”.
To `CN(C)CC1Oc2ccccc2OC1(O)c1ccccc1` (stereo not given) belongs -8.59 (active).
Turning to `O=C(O)C1CSC(c2cccnc2)N1` (stereo not given), the B-score was -1.95 (inactive).
Turning to `O=C1CC(=O)N(Cc2ccccc2)C(=O)N1CCCCCCN1C(=O)CC(=O)N(Cc2ccccc2)C1=O`, the B-score entry was “inactive”.
As to `COc1ccc(C2N3CC(C)(C)CN23)cc1` (stereo not given), the B-score entry was “inactive”.
Regarding `CCCCCn1c(=O)c(C(=O)NCc2ccccc2)c(O)c2ccccc21`, the B-score was -3.71 (inactive).
As to `Cc1nn(-c2ccccc2)c(C)c1NC(=O)COC(=O)Cc1ccccc1`, the B-score entry was “inactive”.
`O=C(c1cc2nc(-c3ccccc3)cc(-c3ccccc3)n2n1)N1CCC2(CC1)OCCO2`: the B-score was -2.41 (inactive).
Next, `O=C(NC(c1ccc(Cl)cc1)P(=O)(Oc1ccccc1)Oc1ccccc1)OCc1ccccc1` (stereo not given): -9.52 (active).
To `COc1ccc(CN2CCN(c3ccccc3F)CC2)c(OC)c1` belongs -0.09 (inactive); to `COc1ccccc1C1=NCc2nnc(CSC)n2-c2ccc(Cl)cc21`, “inactive”.
To `CCOC(=O)c1c(-c2ccccc2)oc2ccc(OC(=O)N(C)C)cc12` belongs -4.87 (inactive); to `CC(C)(C)c1ccc(CN2C(=O)CN=C(c3ccccc3)c3ccccc32)cc1`, -6.95 (active).
`C=CC12CN(C)[C@@H]3C4CO[C@H](C[C@H]41)[C@]1(C(=O)Nc4ccccc41)[C@@H]32` (stereo not given in full): the B-score result is “inactive”.
Take `O=C(c1ccccc1[N+](=O)[O-])N1CCC2(CC1)OCCO2`: the B-score entry is “inactive”.
As to `O=C(CCN1CCCCC1)NCC(=O)Nc1ccc(Br)cc1C(=O)c1ccccc1`, the B-score is -0.1 (inactive).
For the compound `CC[C@H]1CC2CN3CCc4c([nH]c5ccccc45)C(C(=O)OC)(C2)C13` (stereo not given in full), the B-score is -0.03 (inactive).
Turning to `CCCCCCCCCCCCn1ccc(=N)cc1`, the B-score is -3.45 (inactive).
For `O=c1[nH]c(O)c(C=Nc2cc(F)cc(F)c2)c(=O)[nH]1`, the B-score entry was “inactive”.
For `COc1ccccc1CN1CCN(C(=O)Cc2ccccc2)CC1`, the B-score is -0.38 (inactive).
Regarding `Cc1ccc(Cn2c(C)c3cnn(CC(=O)N4CCC5(CC4)OCCO5)c(=O)c3c2C)cc1`, the B-score entry is “inactive”.
`C/C(=N/O)c1ccc2ccc3ccccc3c2c1`: the B-score was -0.17 (inactive).
As to `Cc1nc2ccccn2c1P(=S)(N1CCCCC1)N1CCCCC1`, the B-score is -5.55 (active).
To `COc1ccccc1OC(=O)c1ccc(C)c(S(=O)(=O)N2CCOCC2)c1` belongs “inactive”.
